The source made the active and inactive calls. How the source made its calls: active means hit-call score of the fitted dose curve at least 0.9, where 1 is the maximum; inactive means score below 0.9.
Test: CEETOX_H295R_DOC: CeeTox H295R High-throughput Steroidogenesis Assay for DOC (AID 2283439)
Details: actives raise or lower the signal
Procedure: CEETOX_H295R is a cell-based, multiplexed-readout assay that uses H295R, a human adrenal gland cell line, with measurements taken at 48 hours after chemical dosing in a 96-well plate.CEETOX_H295R_DOC is one of 23 assay component(s) measured or calculated from the CEETOX_H295R assay. It is designed to make measurements of hormone induction, a form of inducible reporter, as detected with absorbance signals by HPLC-MS-MS technology.Data from the assay component CEETOX_H295R_DOC was analyzed into 1 assay endpoint. This assay endpoint, CEETOX_H295R_DOC, was analyzed with bidirectional fitting relative to DMSO as the negative control and baseline of activity. Using a type of inducible reporter, gain or loss-of-signal activity using HPLC-MS-MS was used to understand synthesis of 11-Deoxycorticosterone in H295R cell line at 48hr of chemical exposure. To generalize the intended target to other relatable targets, this assay endpoint is annotated to the steroid hormone intended target family, where the subfamily is glucocorticoids.
Cell culture and media preparation procedures were conducted in accordance with OECD Test No. 456 guidelines, with minor modifications. H295R cells (ATCC CRL-2128) were expanded for 5 passages and frozen in batches in liquid nitrogen. Prior to the steroidogenesis assay, H295R cells were thawed and passed at least 4 times. The maximum passage was 10. Cells were maintained in a 1:1 mixture of DMEM/F12 supplemented with 5ml/L ITS+ Premix (BD Bioscience) and 12.5 ml/L Nu-Serum (BD Bioscience). After seeding cells into 96-well plates at 50-60% confluency, cells were allowed to adhere overnight. Prior to chemical testing, culture medium was replaced with 175 uL medium containing 10 uM forskolin to stimulate steroidogenesis for 48 hours. Following prestimulation, forskolin medium was replaced with medium containing test chemical solubilized in DMSO (ensuring a final concentration of 0.1% DMSO). Test chemicals were incubated for 48 hours, then the medium was removed and split into 2 vials containing approximately 75uL each, and stored at -80 C prior to hormone analysis. For steroid quantification, media samples were shipped to OpAns, LLC (Durham, NC) on dry ice, and samples were thawed to room temperature prior to liquid-liquid extraction. Steroid hormones were extracted from media samples using methyl tertbutyl ether (MTBE). An extra derivatization with dansyl chloride was included for estrogen (estrone and estradiol) detection only. Steroid hormones were separated by HPLC, eluted using a reverse phase C18 gradient with electrospray positive ionization, followed by quantification by tandem mass spectrometry (MS/MS). Data were acquired on a MassHunter Workstation Acquisition version B03.01 (Agilent Technologies, Inc.) and processed using MassHunter Quantitative Analysis for QQQ. Accuracy was determined for each hormone analyte from 3 standards to determine upper and lower limits of quantification (ULOQ and LLOQ, respectively) using a 7-point standard curve. Precision and accuracy of the extraction and quantification methods were calculated as the percent relative standard deviation (%RSD) of the spiked standards and percent spiked standard recovered, respectively. […] Test medium was removed following chemical exposure, and cell viability was evaluated in the same wells by MTT. MTT procedures were as follows: after removal of test medium, 500 uL of 0.5 mg/ml of 3-[4,5-dimethylthiazol-2-y]2,5-diphenyltetrazoliumbromide solution was added to the cells. Following a 4-hour incubation at 37 C and 5% CO2 to allow formazan-crystal formation, the MTT solution was removed and blue formazan salt crystals were solubilized using 500uL anhydrous isopropanol with shaking for 20 minutes. Absorbance was read at 570 and 650nm using a Packard Fusion microplate reader. Background correction of absorbance units was used to determine percent change relative to controls. […]

Compound | outcome | AC50
CCCCCCCC[Si](OCC)(OCC)OCC | inactive | –
NC(=O)c1nc(-c2cccc(-c3cc(F)ccc3OCC(F)(F)C(F)(F)F)c2)n[nH]1 | inactive | –
C[C@]12CC[C@@H]3c4ccc(O)cc4CC[C@H]3[C@@H]1CC[C@H]2O | – | 3.31 µM (active)
O=C1CCC(C2CCCCC2)CC1 | inactive | –
CC(=O)N1CCN(c2ccc(OC[C@H]3CO[C@](Cn4ccnc4)(c4ccc(Cl)cc4Cl)O3)cc2)CC1 | – | 1 µM (active)
CCCCOC(=O)c1ccc(O)cc1 | inactive | –
O=C(Nc1ccc(Cl)cc1)Nc1ccc(Cl)c(Cl)c1 | – | 0.417 µM (active)
CCCCCCCCOC(=O)c1cc(O)c(O)c(O)c1 | – | 5 µM (active)
COc1cccc([C@H](O)C2CCN(CCc3ccc(F)cc3)CC2)c1OC | – | 9.1 µM (active)
CCCCCCCCN(C)CCCCCCCC | inactive | –
OC12N=C(c3ccccc3)SC1Cc1cc(Cl)ccc12 (centres undefined) | – | 17.6 µM (active)
O=C(O)Cn1c(=O)n(Cc2ccc(Br)cc2F)c(=O)c2ccc(Cl)cc21 | inactive | –
Cc1ccc2oc(CN(Cc3ccccc3)C(=O)Nc3c(F)cc(F)cc3F)c(-c3ccc(Cl)cc3)c2c1 | – | 1.36 µM (active)
Cc1c2ccccc2c(C)c2c1ccc1ccccc12 | inactive | –
Oc1ccc2ccccc2c1 | inactive | –
CN1C(=O)N(c2ccccc2Br)Cc2cnc(Nc3ccc4c(c3)OCC(CO)O4)nc21 (centres undefined) | – | 0.679 µM (active)
Clc1ccccc1C(c1ccccc1)(c1ccccc1)n1ccnc1 | – | 0.0401 µM (active)
Cc1oc2c(NC(=O)c3c(Cl)cccc3Cl)cccc2c1C(C)(C)O | – | 2.53 µM (active)
CCCCCCCCCCCC[N+](C)(C)C | inactive | –
CC(C)(c1cc(Br)c(O)c(Br)c1)c1cc(Br)c(O)c(Br)c1 | inactive | –
Clc1cc(Cl)c2c(c1)N=C1CCCCCN1C2 | inactive | –
O=c1c(-c2ccc(O)cc2)coc2cc(O)cc(O)c12 | – | 4.44 µM (active)
Cc1cc2c(cc1C(F)(F)F)N(C(=O)Nc1ccc(Oc3cccnc3C)nc1)CC2 | – | 0.227 µM (active)
CC(C)(C)c1cc(/C=C2\SC(N)=NC2=O)cc(C(C)(C)C)c1O | – | 0.866 µM (active)
